The record followed here is PubChem BioAssay (EPA / NIEHS).

Assay [1] addresses Glucocorticoid receptor (Homo sapiens) (UniProt P04150). Nature of the assay: ATG_GR_TRANS: Attagene TRANS-FACTORIAL HepG2 Assay for human Glucocorticoid Receptor (GR) (AID 2282978; active = hit-call score of the fitted dose curve at least 0.9, where 1 is the maximum;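 note: activators score as hits since higher reporter transcript over DMSO is fitted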). The following applies: HepG2 Attagene TRANS GR reporter, mRNA transcription. The gist of the method: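 Reporter transcript levels, detected by fluorescence after RT-PCR and capillary electrophoresis, served as the endpoint. HepG2 cells bearing transfected GAL4-UAS reporters responsive to NR-GAL4 chimeras were incubated with compound 24 h; DMSO defined baseline.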

Assay [2] addresses Oxysterols receptor LXR-beta (Homo sapiens) (UniProt P55055). Nature of the assay: ATG_LXRb_TRANS: Attagene TRANS-FACTORIAL HepG2 Assay for human Liver X Receptor beta (LXRb) (AID 2282981; active = hit-call score of the fitted dose curve at least 0.9, where 1 is the maximum). As to conditions: HepG2 Attagene TRANS GAL4-LXRb reporter, mRNA. The gist of the method:
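Readout: fluorescent reporter mRNA fragments resolved by capillary electrophoresis after RT-PCR. System: transiently transfected human HepG2, exogenous LXRb-Gal4 chimera driving GAL4-UAS reporter, 24 h dosing. Activity fitted upward against DMSO baseline.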

Assay [3] is described as follows: ATG_M_06_TRANS: Attagene TRANS-FACTORIAL HepG2 Assay for M06 Transcription Factor (Internal Marker) (AID 2282983; active = hit-call score of the fitted dose curve at least 0.9, where 1 is the maximum). The following applies: HepG2 Attagene TRANS M06 internal marker reporter. The gist of the method: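 Read-out: fluorescent reporter cDNA fragments resolved by capillary electrophoresis after RT-PCR and HpaI cut. Source cells were HepG2 carrying transfected multi-reporter GAL4 constructs, dosed 24 h. Increase over DMSO control analysed.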

Assay [4] is described as follows: ATG_M_32_TRANS: Attagene TRANS-FACTORIAL HepG2 Assay for M32 Transcription Factor (Internal Marker) (AID 2282984; active = hit-call score of the fitted dose curve at least 0.9, where 1 is the maximum;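 note: transcript level of a background control reporter unit measured by RT-PCR and capillary electrophoresis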). The following applies: HepG2 Attagene TRANS M32 internal marker reporter. Summed up:
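Read-out: fluorescent reporter cDNA fragments resolved by capillary electrophoresis after RT-PCR of total RNA. Transfected HepG2 cells were exposed to chemical for 24 h. Activity scored in the positive direction relative to DMSO.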

The target in assay [5] is Transcriptional activator Myb (Homo sapiens) (UniProt P10242). Nature of the assay: ATG_Myb_CIS: Attagene CIS-FACTORIAL HepG2 Assay for human Myeloblastosis (Myb) Proto-Oncogene Transcription Factor (AID 2282986). As to conditions: HepG2 Attagene CIS-FACTORIAL Myb reporter transcription; actives raise or lower the signal. The gist of the method: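 Transiently transfected HepG2 cells, treated 24 h. Reporter mRNA quantified by RT-PCR/capillary electrophoresis; bidirectional fit relative to DMSO.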

Assay [6] deals with Nuclear respiratory factor 1 (Homo sapiens) (UniProt Q16656). The assay can be described thus: ATG_NRF1_CIS: Attagene CIS-FACTORIAL HepG2 Assay for human Nuclear Respiratory Factor 1 (NRF1) Orphan Gene (AID 2282987). As to conditions: HepG2 NRF1 cis-element reporter, Attagene multiplex; actives raise or lower the signal. Summed up:
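Cells (HepG2, transient MRTU transfection) are exposed to compound for 24 h, then RNA isolated and reporter mRNA amplified and fluorescently labelled. Fragments are separated by capillary electrophoresis; signal change is fitted bidirectionally relative to DMSO.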

Assay [7] can be described thus: ATG_NFI_CIS: Attagene CIS-FACTORIAL HepG2 Assay for human Nuclear Factor I (NFI) (AID 2282989). As to conditions: HepG2 cis-regulatory reporter, NFI response element transcription; actives raise or lower the signal. Summed up:
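Read-out: reporter mRNA via RT-PCR plus capillary electrophoresis with fluorescence detection. Transiently transfected HepG2 (endogenous TF activity on cis promoters), 24 h compound exposure; gain or loss of signal fitted against DMSO.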

Assay [8] concerns the target Myc proto-oncogene protein (Homo sapiens) (UniProt P01106). Nature of the assay: ATG_Myc_CIS: Attagene CIS-FACTORIAL HepG2 Assay for human Myelocytomatosis (Myc) Proto-Oncogene Transcription Factor (AID 2282990). As to conditions: HepG2, Attagene cis-reporter transcription factor activity; actives raise or lower the signal. The gist of the method:
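Fluorescence intensity of reporter-specific cDNA fragments, separated by capillary electrophoresis, gives the signal. Transfected HepG2 cells carrying cis-promoter reporter constructs are incubated with compound for 24 h; DMSO serves as baseline.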

A short description of assay [9]: ATG_NF_kB_CIS: Attagene CIS-FACTORIAL HepG2 Assay for human Nuclear Factor Kappa B (NF-kB) (AID 2282991). The following applies: HepG2 Attagene cis-factorial NF-kB reporter mRNA; actives raise or lower the signal. Summed up:
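Measures mRNA induction of an NF-kB-responsive cis-element reporter in HepG2 cells transfected with multiple reporter units, sampled 24 h post-dosing; quantified by fluorescence after RT-PCR and capillary electrophoresis, fitted for activation or inhibition against DMSO.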

Assay [10] can be described thus: ATG_NRF2_ARE_CIS: Attagene CIS-FACTORIAL HepG2 Assay for human Nuclear Factor Erythroid 2 Related Factor 2 (NFR2) response to Antioxidant Response Elements (ARE) (AID 2282992). As to conditions: HepG2 Attagene ARE/NRF2 reporter, transcription factor activity; actives raise or lower the signal. Summed up: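 Endogenous transcription factor activity read out as reporter transcript levels (RT-PCR plus capillary electrophoresis, fluorescence) in transiently transfected HepG2 cells. Measured at 24 h after dosing; gain or loss of signal fitted versus DMSO.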

Assay [11] is described as follows: ATG_Oct_MLP_CIS: Attagene CIS-FACTORIAL HepG2 Assay for human Octamer-Binding Transcription Factor (Oct) (AID 2282993). As to conditions: HepG2 Attagene cis-factorial Oct reporter, mRNA; actives raise or lower the signal. Summed up: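 Read-out: reporter mRNA via RT-PCR plus capillary electrophoresis of 6-FAM-labelled fragments. Transiently transfected HepG2, 24 h exposure, endogenous TF activity on cis elements. Gain or loss of signal fitted relative to DMSO.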

In assay [12] the target is Cellular tumor antigen p53 (Homo sapiens) (UniProt P04637). Nature of the assay: ATG_p53_CIS: Attagene CIS-FACTORIAL HepG2 Assay for human p53 Transcription Factor (AID 2282994). The following applies: HepG2 p53 cis-element reporter, Attagene mRNA; actives raise or lower the signal. The gist of the method: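 Endogenous p53 activity read in transiently transfected HepG2 from a cis-element-driven reporter transcript after 24 h exposure. RNA reverse-transcribed, PCR-amplified, fluorescently labelled and sized by capillary electrophoresis; gain or loss fitted against DMSO baseline.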

The target of assay [13] is Oxysterols receptor LXR-alpha (Homo sapiens) (UniProt Q13133). Nature of the assay: ATG_LXRa_TRANS: Attagene TRANS-FACTORIAL HepG2 Assay for human Liver X Receptor alpha (LXRa) (AID 2282980; active = hit-call score of the fitted dose curve at least 0.9, where 1 is the maximum). The following applies: HepG2 Attagene TRANS reporter, LXRa transactivation. The gist of the method: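 Read-out: reporter transcript levels by RT-PCR plus capillary electrophoresis, fluorescence intensity. Transiently transfected HepG2, exogenous NR-GAL4 chimera, GAL4-UAS reporters; 24 h compound exposure. Activity = increase over DMSO negative control.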

Assay [14] can be described thus: BSK_3C_TissueFactor: BioMAP Diversity Plus: 3C Assay for Tissue Factor Biomarker Activity (AID 2282997). As to conditions: BioMAP 3C HUVEC, tissue factor biomarker readout; actives raise or lower the signal. Summed up: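 HUVEC, 3C system, 24 h post-dose; Tissue Factor by ELISA; bidirectional fit vs DMSO baseline.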
Assay [15] in a line: BSK_3C_uPAR: BioMAP Diversity Plus: 3C Assay for Urokinase-type plasminogen activator receptor (uPAR) Biomarker Activity (AID 2282998). The following applies: BioMAP 3C HUVEC, uPAR biomarker ELISA; actives raise or lower the signal. Summed up: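 HUVEC primary cells; 24 h post-dose; uPAR by ELISA; gain or loss of signal fitted bidirectionally vs DMSO baseline.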
In general terms: ELISA stands for enzyme-linked immunosorbent assay.

A short description of assay [16]: BSK_3C_VCAM1: BioMAP Diversity Plus: 3C Assay for Vascular cell adhesion molecule 1 (VCAM1) Biomarker Activity (AID 2282999). The following applies: BioMAP 3C HUVEC, VCAM1 ELISA, cytokine-stimulated; actives raise or lower the signal. Summed up: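 HUVEC primary cells, 24 h compound exposure; VCAM-1 by ELISA; gain/loss of signal fitted bidirectionally vs DMSO baseline.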

The nature of assay [17]: BSK_4H_Eotaxin3: BioMAP Diversity Plus: 4H Assay for Eotaxin 3 Biomarker Activity (AID 2283000).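 Note: CCL26 protein level quantified by ELISA in parallel with SRB cytotoxicity check.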 The following applies: primary human endothelial cells (HUVEC); actives raise or lower the signal. Summed up:
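Readout is Eotaxin-3 (CCL26) level by ELISA in primary human umbilical vein endothelial cells harvested 24 h after chemical exposure; activity fitted in both directions against DMSO control.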

The target of assay [18] is Hepatocyte nuclear factor 4-alpha (Homo sapiens) (UniProt P41235). Nature of the assay: ATG_HNF4a_TRANS: Attagene TRANS-FACTORIAL HepG2 Assay for human Hepatocyte Nuclear Factor 4 alpha (HNF4a) (AID 2282982; active = hit-call score of the fitted dose curve at least 0.9, where 1 is the maximum). As to conditions: HepG2 HNF4a transactivation reporter, mRNA readout. The gist of the method:
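Transient MRTU transfection of HepG2, 24 h dosing. Readout: reporter mRNA via RT-PCR + capillary electrophoresis, fluorescence; activity fit upward relative to DMSO control.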

The AC50 is the midpoint of the concentration-response curve, whichever way the signal moves.

Records with an inconclusive call do not appear. Activity calls are given as the source filed them. Rule for the calls, unless noted: active = hit-call score of the fitted dose curve at least 0.9, where 1 is the maximum; inactive = score below 0.9.

Chain of Oxysterols receptor LXR-beta (Homo sapiens) (P55055 whole entry, looked up, the tested form may be a part): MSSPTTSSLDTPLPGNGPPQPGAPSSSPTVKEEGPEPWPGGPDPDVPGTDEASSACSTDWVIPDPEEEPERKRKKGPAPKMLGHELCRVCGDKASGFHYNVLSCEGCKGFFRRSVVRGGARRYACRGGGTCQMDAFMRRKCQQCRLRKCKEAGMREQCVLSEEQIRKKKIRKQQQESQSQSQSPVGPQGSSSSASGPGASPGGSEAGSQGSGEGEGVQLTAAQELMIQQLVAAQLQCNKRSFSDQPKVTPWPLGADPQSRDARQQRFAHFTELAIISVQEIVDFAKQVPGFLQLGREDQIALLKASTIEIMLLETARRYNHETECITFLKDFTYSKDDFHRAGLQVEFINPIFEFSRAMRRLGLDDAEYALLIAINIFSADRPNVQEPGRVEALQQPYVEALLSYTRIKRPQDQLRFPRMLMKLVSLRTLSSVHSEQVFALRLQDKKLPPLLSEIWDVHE
Chain of Cellular tumor antigen p53 (Homo sapiens) (P04637 whole entry, looked up): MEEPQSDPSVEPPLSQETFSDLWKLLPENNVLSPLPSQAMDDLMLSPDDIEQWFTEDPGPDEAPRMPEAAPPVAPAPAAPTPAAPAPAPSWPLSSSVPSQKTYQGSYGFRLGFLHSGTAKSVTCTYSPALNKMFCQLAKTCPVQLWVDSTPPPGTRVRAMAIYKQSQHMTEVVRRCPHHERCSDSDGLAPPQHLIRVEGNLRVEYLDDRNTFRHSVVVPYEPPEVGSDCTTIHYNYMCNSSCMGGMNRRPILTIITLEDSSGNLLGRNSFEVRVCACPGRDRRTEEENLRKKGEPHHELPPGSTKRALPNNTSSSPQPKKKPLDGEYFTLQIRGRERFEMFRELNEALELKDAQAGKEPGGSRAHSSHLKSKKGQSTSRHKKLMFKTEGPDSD
Chain of Nuclear respiratory factor 1 (Homo sapiens) (Q16656 whole entry, looked up, the tested form may be a part): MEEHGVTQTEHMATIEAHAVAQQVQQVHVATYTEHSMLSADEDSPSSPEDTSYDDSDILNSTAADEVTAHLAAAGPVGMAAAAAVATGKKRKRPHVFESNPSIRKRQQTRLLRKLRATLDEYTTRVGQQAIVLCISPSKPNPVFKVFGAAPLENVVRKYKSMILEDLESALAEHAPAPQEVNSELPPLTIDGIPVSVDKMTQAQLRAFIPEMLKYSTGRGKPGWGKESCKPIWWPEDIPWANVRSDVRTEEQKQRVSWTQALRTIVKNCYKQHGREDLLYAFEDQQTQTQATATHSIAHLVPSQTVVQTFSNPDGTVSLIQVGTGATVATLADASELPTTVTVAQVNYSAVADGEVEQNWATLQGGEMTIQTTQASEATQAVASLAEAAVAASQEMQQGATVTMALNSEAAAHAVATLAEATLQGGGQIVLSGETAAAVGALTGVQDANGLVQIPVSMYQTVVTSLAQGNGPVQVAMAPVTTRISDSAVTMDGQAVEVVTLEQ
Chain of Oxysterols receptor LXR-alpha (Homo sapiens) (Q13133 whole entry, looked up, the tested form may be a part): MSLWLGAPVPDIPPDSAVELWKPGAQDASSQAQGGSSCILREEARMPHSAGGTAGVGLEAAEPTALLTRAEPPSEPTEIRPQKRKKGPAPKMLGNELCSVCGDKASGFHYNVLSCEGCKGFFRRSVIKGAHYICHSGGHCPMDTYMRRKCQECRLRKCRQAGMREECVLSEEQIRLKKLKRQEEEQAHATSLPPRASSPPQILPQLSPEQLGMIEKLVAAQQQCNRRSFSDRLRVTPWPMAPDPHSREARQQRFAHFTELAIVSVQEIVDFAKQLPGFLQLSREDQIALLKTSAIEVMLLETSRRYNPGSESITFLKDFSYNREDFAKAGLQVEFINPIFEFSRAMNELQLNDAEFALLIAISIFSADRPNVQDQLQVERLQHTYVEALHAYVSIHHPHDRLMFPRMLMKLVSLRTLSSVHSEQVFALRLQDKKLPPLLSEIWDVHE
Chain of Transcriptional activator Myb (Homo sapiens) (P10242 whole entry, looked up): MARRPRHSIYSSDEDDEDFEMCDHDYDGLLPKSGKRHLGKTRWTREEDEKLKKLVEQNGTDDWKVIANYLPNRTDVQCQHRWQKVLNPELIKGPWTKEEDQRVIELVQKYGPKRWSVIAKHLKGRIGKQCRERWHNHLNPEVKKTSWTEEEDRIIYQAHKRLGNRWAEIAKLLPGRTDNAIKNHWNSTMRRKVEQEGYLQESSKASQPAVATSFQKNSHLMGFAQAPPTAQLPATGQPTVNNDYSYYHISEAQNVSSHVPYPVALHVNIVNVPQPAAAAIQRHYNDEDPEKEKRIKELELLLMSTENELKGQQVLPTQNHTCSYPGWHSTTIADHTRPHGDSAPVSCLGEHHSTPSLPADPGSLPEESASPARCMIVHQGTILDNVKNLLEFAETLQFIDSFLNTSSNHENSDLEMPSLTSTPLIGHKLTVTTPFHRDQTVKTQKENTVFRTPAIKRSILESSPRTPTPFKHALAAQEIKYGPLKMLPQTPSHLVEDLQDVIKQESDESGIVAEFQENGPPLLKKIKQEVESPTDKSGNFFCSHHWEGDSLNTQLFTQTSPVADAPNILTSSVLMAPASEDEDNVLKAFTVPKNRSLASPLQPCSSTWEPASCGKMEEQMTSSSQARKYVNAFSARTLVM
Chain of Myc proto-oncogene protein (Homo sapiens) (P01106 whole entry, looked up, the tested form may be a part): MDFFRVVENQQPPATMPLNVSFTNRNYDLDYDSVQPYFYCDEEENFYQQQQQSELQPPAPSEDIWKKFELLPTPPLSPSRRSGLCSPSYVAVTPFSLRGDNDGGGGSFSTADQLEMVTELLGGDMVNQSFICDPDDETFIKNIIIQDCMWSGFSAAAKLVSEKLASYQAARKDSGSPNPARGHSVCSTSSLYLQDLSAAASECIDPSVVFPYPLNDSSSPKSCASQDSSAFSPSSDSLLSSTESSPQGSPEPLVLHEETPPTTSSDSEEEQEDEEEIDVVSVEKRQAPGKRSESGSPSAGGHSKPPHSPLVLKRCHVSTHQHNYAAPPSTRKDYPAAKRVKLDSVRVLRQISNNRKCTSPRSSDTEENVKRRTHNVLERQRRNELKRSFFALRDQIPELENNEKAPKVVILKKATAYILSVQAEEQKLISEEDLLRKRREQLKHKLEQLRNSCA
Chain of Glucocorticoid receptor (Homo sapiens) (P04150 whole entry, looked up, the tested form may be a part): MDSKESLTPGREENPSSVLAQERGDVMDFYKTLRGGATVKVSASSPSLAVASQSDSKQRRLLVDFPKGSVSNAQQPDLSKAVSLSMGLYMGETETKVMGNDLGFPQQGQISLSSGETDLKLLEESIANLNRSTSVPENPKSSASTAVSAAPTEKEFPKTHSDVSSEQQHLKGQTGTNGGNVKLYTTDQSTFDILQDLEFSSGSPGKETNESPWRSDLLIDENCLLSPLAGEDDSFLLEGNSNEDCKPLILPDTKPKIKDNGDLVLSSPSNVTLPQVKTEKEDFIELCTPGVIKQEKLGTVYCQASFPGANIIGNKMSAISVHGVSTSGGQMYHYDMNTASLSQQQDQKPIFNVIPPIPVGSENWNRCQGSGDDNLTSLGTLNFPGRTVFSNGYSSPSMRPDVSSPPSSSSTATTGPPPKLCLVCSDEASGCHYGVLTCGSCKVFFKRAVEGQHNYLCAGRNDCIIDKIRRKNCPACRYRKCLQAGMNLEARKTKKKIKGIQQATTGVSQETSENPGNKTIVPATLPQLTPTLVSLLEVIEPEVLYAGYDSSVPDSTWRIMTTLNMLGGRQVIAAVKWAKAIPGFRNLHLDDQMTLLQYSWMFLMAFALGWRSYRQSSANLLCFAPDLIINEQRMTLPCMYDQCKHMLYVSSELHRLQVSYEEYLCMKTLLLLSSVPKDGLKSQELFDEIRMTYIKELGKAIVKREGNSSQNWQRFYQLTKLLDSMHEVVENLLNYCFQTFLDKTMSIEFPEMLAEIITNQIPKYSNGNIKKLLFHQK
Chain of Hepatocyte nuclear factor 4-alpha (Homo sapiens) (P41235 whole entry, looked up): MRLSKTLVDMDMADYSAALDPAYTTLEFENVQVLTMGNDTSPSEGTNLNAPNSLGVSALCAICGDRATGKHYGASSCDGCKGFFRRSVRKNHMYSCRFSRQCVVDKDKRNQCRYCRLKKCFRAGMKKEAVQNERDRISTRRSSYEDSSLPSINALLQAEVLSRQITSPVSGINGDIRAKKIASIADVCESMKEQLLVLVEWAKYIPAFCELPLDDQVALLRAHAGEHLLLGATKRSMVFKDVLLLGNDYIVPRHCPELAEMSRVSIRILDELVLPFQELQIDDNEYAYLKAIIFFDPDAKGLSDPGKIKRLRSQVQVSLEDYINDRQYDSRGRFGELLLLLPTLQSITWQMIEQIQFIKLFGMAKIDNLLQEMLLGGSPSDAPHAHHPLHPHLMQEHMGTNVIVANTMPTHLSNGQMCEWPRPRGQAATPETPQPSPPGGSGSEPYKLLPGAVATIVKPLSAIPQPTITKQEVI

With `COc1ccc(Nc2ccccc2)c(C)c1`, the molecule was called inactive in [1], in [2], in [3], in assay [4], in assay [5] and in assay [6]. Besides, the outcome in assay [7], in [8], in [11] and in assay [12] was inactive. The AC50 in assay [9] is 151 µM (active); in [10] it was 79.9 µM (active).
As to `CC(C)c1cccc(O)c1`, the result in [1], in assay [13], in assay [3], in assay [4], in assay [5] and in [6] was inactive. Also, the call in assay [7], in [8], in assay [9], in assay [11] and in assay [12] was inactive.
Regarding `N#Cc1ccc(CC(=NNC(=O)Nc2ccc(OC(F)(F)F)cc2)c2cccc(C(F)(F)F)c2)cc1`, the outcome in [1], in [2], in assay [5], in [7], in [8] and in assay [9] was inactive. Also, the molecule was classed as inactive in [10], in assay [11], in assay [14], in assay [15], in assay [16] and in [17].
In the case of `CC(=O)O[C@H](CC(=O)[O-])C[N+](C)(C)C`, the molecule was called inactive in assay [1], in assay [13], in [5], in assay [6], in assay [7] and in [8]. Moreover, the result in assay [9], in assay [10], in assay [11] and in [12] was inactive.
`O=C(O)c1ccc([N+](=O)[O-])cc1`: the result in [1], in assay [2], in assay [18], in assay [3], in assay [4] and in assay [5] was inactive. Moreover, the outcome in [7], in assay [8], in assay [9], in assay [10], in assay [11] and in assay [12] was inactive. The result in assay [14], in [15], in assay [16] and in assay [17] was inactive.
Turning to `CCO[Si](CCCS)(OCC)OCC`, the result in [1], in assay [2], in assay [18], in [5], in assay [6] and in [7] was inactive. Further, the outcome in assay [8], in assay [9], in [11] and in [12] was inactive.
As to `O=S(=O)(O)c1cccc2c(S(=O)(=O)O)cccc12`, the molecule was called inactive in [1], in [13], in assay [3], in assay [5], in [6] and in [7]. Besides, the outcome in assay [8], in [9], in [10] and in assay [12] was inactive.
As for `CC(=O)Nc1ccc(CC(=O)O)cc1`, the outcome in assay [1], in assay [13], in assay [5], in assay [7], in [8] and in assay [10] was inactive. Moreover, the outcome in assay [11] and in [12] was inactive.
As for `O=CCCc1ccccc1`, the result in assay [1], in [13], in [3], in [4], in assay [5] and in assay [6] was inactive. For the same molecule, the outcome in [7], in assay [8], in [9] and in [11] was inactive. In addition, the AC50 in [10] is 38 µM (active).
